Assay results as given in paper PMC4336329 (PLoS ONE, 2015).
Hit rate of the full screen: of about 310,000 compounds, about 14,000 (4.5%) showed an effect of 50% or more. Effects have a minus sign here. This is one part of a sample in which strong results are shown more often than they occur.

What follows are compounds tested against human ether-à-go-go-related gene (hERG) potassium channel (human, UniProt Q12809) (assay: primary screen, population patch clamp on CHO cells stably expressing hERG; higher = less effect of the substance).
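Note: peak tail current of the secondary pulse compared with the same well before compound.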

Chain of human ether-à-go-go-related gene (hERG) potassium channel (Q12809 whole entry, looked up): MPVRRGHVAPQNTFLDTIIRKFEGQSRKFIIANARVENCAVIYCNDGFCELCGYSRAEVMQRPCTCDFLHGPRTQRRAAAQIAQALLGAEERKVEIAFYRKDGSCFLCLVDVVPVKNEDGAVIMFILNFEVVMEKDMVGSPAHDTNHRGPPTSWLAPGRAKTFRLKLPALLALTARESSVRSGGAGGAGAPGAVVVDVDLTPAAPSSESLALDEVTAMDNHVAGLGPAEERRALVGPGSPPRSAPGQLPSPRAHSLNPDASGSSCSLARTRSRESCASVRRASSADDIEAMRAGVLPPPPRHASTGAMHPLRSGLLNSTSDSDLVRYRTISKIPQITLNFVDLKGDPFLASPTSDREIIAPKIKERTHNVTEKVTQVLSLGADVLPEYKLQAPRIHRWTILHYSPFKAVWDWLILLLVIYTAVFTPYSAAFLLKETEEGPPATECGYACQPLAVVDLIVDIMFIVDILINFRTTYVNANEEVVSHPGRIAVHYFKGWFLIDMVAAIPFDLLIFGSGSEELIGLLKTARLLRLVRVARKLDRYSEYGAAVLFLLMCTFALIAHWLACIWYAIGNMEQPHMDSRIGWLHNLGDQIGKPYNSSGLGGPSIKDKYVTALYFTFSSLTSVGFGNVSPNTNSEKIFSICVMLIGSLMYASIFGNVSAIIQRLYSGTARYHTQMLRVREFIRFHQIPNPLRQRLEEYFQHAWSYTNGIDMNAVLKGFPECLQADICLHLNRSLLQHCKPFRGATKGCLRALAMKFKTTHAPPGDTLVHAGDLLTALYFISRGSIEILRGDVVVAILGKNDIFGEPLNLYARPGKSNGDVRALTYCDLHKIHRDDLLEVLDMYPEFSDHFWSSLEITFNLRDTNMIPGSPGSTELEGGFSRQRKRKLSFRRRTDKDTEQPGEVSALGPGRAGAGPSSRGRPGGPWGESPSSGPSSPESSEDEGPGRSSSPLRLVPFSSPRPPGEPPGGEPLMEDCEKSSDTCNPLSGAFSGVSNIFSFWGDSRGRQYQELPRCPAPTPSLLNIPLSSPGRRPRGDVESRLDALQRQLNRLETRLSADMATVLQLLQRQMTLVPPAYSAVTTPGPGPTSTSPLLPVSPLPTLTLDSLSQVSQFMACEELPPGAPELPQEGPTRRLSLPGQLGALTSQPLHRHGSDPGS

Compound	hERG current change (%, negative = inhibition) at 10uM [%]
O=C(O)c1ccccc1C(=O)Nn1cnnc1	10.6
CCCCNS(=O)(=O)c1ccc2nc(-c3cccnc3)cc(C(=O)NC(C)C)c2c1	16.7
O=C(NCC(c1cccnc1)N1CCOCC1)C1CCCCC1 (centres unmarked)	5
CC(C)CCN1CCN(Cc2ccc(C(F)(F)F)cc2)CC1CCO (centres unmarked)	-58.1
COc1ccc(C2=NS(=O)(=O)N(C)C(C(=O)NCc3ccc4c(c3)OCO4)=C2)cc1OC	-34.9
N#CCc1nn(-c2ccccc2)c(N)c1C#N	5.46
CC(=O)c1ccc(N2CCN(C(=O)c3n[nH]c4ccccc34)CC2)cc1	-34.3
O=C(c1cnn2ccccc12)N1CCc2ccccc21	0.772
O=C(NC1CCCN(C2Cc3ccccc3C2)C1)c1ccc(F)cc1Cl (centres unmarked)	-71.1
CC(=O)Nc1c(-c2ccccc2)nc2ccc(Cl)cn12	5.29
COc1ccccc1NC(=O)C(=O)NCC(c1ccco1)N1CCc2ccccc21 (centres unmarked)	-1.64
COc1ccc(C(C(=O)NC2CCCCC2)N(C(=O)c2snc(C(N)=O)c2N)c2ccccc2OC)cc1 (centres unmarked)	11.4
COc1cc2ccccc2cc1C(=O)Nc1nnc(-c2ccncc2)o1	-52.3
O=C(O)CSc1c2c(nc3cc(C(=O)NCCN4CCOCC4)ccc13)CCC2	-6.18
CCn1c(/C=C/Nc2ccccc2)[n+](CC)c2cc(Cl)c(Cl)cc21.[I-]	-79.3
COc1ccc(C(CNC(=O)C(CCSC)NC(=O)c2ccccc2Cl)N2CCOCC2)cc1 (centres unmarked)	-8.2
CCOC(=O)c1sc2ncnc(N3CCN(C)CC3)c2c1C	-24.3
CC(Oc1ccc2c3c(c(=O)oc2c1)CCCC3)C(=O)NCCCn1ccnc1 (centres unmarked)	-2.45
COc1ccc(NC(=O)CN(C)C(=O)c2ccc(N3CCCCC3)c([N+](=O)[O-])c2)cc1	-76.8
Cc1cc(=O)oc2cc(OS(C)(=O)=O)ccc12	4.31
N#Cc1cc2c(nc1SCC(=O)Nc1sc3c(c1C#N)CCC3)CCCC2	4.92
Cc1ccc(S(=O)(=O)N2CCN(C3CC(=O)N(CCc4ccccc4)C3=O)CC2)cc1C (centres unmarked)	-27.7
O=C(NCCN1CCCC1=O)C1CCC(=O)N(CCc2ccc(Cl)cc2)C1 (centres unmarked)	-4.65
N#Cc1cc([N+](=O)[O-])ccc1N1CCCC1	-38

Compound	hERG current change (%, negative = inhibition) at 10uM [%]
CCN(CC(=O)NCc1ccc(Cl)cc1)C(=O)CSCC(=O)Nc1ccc(OC)cc1	-66.7
NC(=O)c1ccc(CN2CCC(Cc3ccccc3)CC2)cc1	-57.1
COc1cc(C(CC(=O)Nc2ccc(C)cn2)N2Cc3ccccc3C2=O)cc(OC)c1OC (centres unmarked)	-1.38
CCc1cccc(NC(=O)c2cnn(-c3ccccc3)c2C)c1	-56
O=c1[nH]c2ccccc2n1CCCN1CCC(n2c(=O)[nH]c3cc(Cl)ccc32)CC1	-65.5
O=C(NC1(C(=O)NC2CCCCC2)CCCCC1)c1ccccn1	2.56
CCOC(=O)/C(C#N)=C/Nc1ccccc1OC	0.538
COc1ccc2c(c1)c(C(=O)N/N=C/c1ccc(O)c(O)c1)c(C)n2C	9.18
Cc1ccc(S(=O)(=O)N2CCC(C(=O)Nc3ccccc3N3CCCCC3)CC2)cc1C	-9.46
O=C(Nc1cc(Cl)ccc1N1CCOCC1)c1cccnc1Cl	1.8
O=C(COc1ccccc1)NC1CCSC1=O (centres unmarked)	-72.9
COc1nc(N)c(S(=O)(=O)c2ccccc2)cc1C#N	-19
Cc1cc(Cl)ccc1OCCCC(=O)NNC(=O)c1ccncc1	-30.2
N#Cc1nc(-c2ccc(F)cc2)oc1N1CCCCC1	8.29
CCOc1ccc(C(=O)N2CCCN(C(=O)c3ccc(OCC)cc3)CC2)cc1	-71.8
CCCOc1ccccc1N/C(=N/c1nc(C)cc(C)n1)NC(=O)Nc1ccc(Cl)cc1	-1.32
COc1ccccc1NS(=O)(=O)c1cc(-c2cc(C)no2)ccc1OC	-5.52
O=S(=O)(c1ccc(S(=O)(=O)N2CCN(C/C=C/c3ccccc3)CC2)cc1)N1CCCC1	11.6
COc1ccc([N+](=O)[O-])cc1CSc1ccccn1	1.85
CC1CCN(S(=O)(=O)c2ccc3c(c2)N(CC(=O)NCCCN2CCCC(C)C2)C(=O)CS3)CC1 (centres unmarked)	-20.6
CCCn1c(=O)[nH]c(=O)c2c1nc(-c1ccc(C(F)(F)F)cc1)n2CCOC	-4.45
O=C(Nc1ccccc1)c1ccc(Br)o1	3.15
COc1ccc(OC)c(NC(=O)c2nc(-c3ccccc3)oc2C)c1	-6.31
